Data: PubChem BioAssay (NCATS)
Values joined by “and” are separate entries in the source; they are usually repeats but may differ in a detail not shown here. Identical values can stand only once. Inconclusive results are not listed. The source holds several records for some structures; these can differ, active in one and inactive in another. Active and inactive are the calls of the source. The call rests on the fitted dose curve; in most records, active means well fitted inhibition curve with a large enough effect; inconclusive means small, poorly fitted or top-dose-only effect; inactive means flat fitted curve, though single readings scatter.

What was measured:
Assay in all cases: Cytotoxic Profiling of Annotated Libraries Using Quantitative High-Throughput Screening (AID 1296008); further: nearly all actives have a fitted effect of over 60% in size
Details in all cases: Five cell lines viability, CellTiter-Glo ATP luminescence, 48-72 h; max response: active compounds read low
CRL-7250 = normal cell line; tested on: CRL-7250
How it was run: (§1)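 Cells exposed to compounds for 48 or 72 hr at 37 degrees Celsius. Viability read as ATP-coupled luminescence with CellTiter-Glo after 10 min at room temperature.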

HEK293 = tested on: HEK293
How it was run: as §1

HaCat = tested on: HaCat
How it was run: as §1

KB-3-1 = tested on: KB-3-1
How it was run: as §1

NIH3T3 = tested on: NIH3T3
How it was run: as §1
On the % scale 0 is the no-effect control and ±100 the full control effect; potency means the concentration at half of the fitted maximal effect.

CC12CCC3C(CCC4(O)CC(O)CCC34C=O)C1(O)CCC2C1=CC(=O)OC1 (stereo unspecified)
active: Potency (CRL-7250) 326 nM | Potency (HEK293) 1030 nM | Potency (HaCat) 1.64 µM | Potency (KB-3-1) 1.16 µM
inactive: outcome (NIH3T3)

COc1c(C(C)C)cc2c(c1O)[C@@]1(C(=O)O)CCCC(C)(C)C1CC2 (stereo partly specified)
inactive: outcome (CRL-7250) | outcome (HEK293) | max response (HaCat) 0.977% | outcome (KB-3-1) | max response (NIH3T3) 0.972%

N#C[C@@H](O[C@@H]1O[C@H](CO[C@@H]2O[C@H](CO)[C@@H](O)[C@H](O)[C@H]2O)[C@@H](O)[C@H](O)[C@H]1O)c1ccccc1
inactive: max response (CRL-7250) 3.46% | max response (HEK293) 4.21% | outcome (HaCat) | max response (KB-3-1) 5.22% | outcome (NIH3T3)

C/C=C(\C)C(=O)OC1CC2C(CC=C3CC(OC4CC(OC)C(OC5CC(OC)C(OC6OC(C)C(OC7OC(CO)C(O)C(O)C7O)C(OC)C6O)C(C)O5)C(C)O4)CCC32C)C2(O)CCC(C(C)=O)C12C (stereo unspecified)
inactive: outcome (CRL-7250) | max response (HEK293) -9.26% | outcome (HaCat) | outcome (KB-3-1) | max response (NIH3T3) -0.91%

C/C=C(\C)C(=O)OC1CC2C(C)(C)OC(=O)CC(OC(C)=O)C2(C)C2CC(OC(=O)C(C)C)C3(C)C(c4ccoc4)CC4OC43C12C (stereo unspecified)
inactive: outcome (CRL-7250) | max response (HEK293) -0.997% | outcome (HaCat) | max response (KB-3-1) 7.39% | max response (NIH3T3) 0.059%

CN1C(=O)c2ccccc2NC(=O)[C@]12O[C@@H]2c1ccccc1
inactive: max response (CRL-7250) -12.4% | outcome (HEK293) | max response (HaCat) -12.1% | max response (KB-3-1) 8.97% | max response (NIH3T3) -7.39%

COC1CC(OC2CCC3(C=O)C(CCC4C3CCC3(C)C(C5=CC(=O)OC5)CCC43O)C2)OC(C)C1OC1OC(CO)C(O)C(O)C1O (stereo unspecified)
active: Potency (CRL-7250) 96.8 nM | Potency (HEK293) 193 nM | Potency (HaCat) 0.685 µM | Potency (KB-3-1) 0.343 µM
inactive: outcome (NIH3T3)

O=C1C[C@@H]2OCC=C3CN4CC[C@]56c7ccccc7N1[C@H]5[C@H]2[C@H]3C[C@H]46
inactive: outcome (CRL-7250) | max response (HEK293) -6.49% | outcome (HaCat) | max response (KB-3-1) -9.91% | outcome (KB-3-1) | max response (NIH3T3) 3.86%

C[C@@]1(C(=O)O)CC[C@]2(C)CC[C@]3(C)C4=CC(=O)c5cc(O)c(O)cc5[C@]4(C)CC[C@@]3(C)[C@@H]2C1
inactive: outcome (CRL-7250) | max response (HEK293) -9.77% | outcome (HaCat) | outcome (KB-3-1) | outcome (NIH3T3)

CCOc1ccccc1-n1c(C(C)N2CCN(C(=O)COc3ccc(Cl)cc3)CC2)nc2ccccc2c1=O (stereo unspecified)
inactive: max response (HaCat) -19.2%
active: Potency (CRL-7250) 5.17 µM and 3.71 µM | Potency (HEK293) 4.11 µM and 2.95 µM | Potency (HaCat) 18.6 µM | Potency (NIH3T3) 1.03 µM and 933 nM

COc1ccccc1CN[C@H]1C2CCN(CC2)[C@H]1C(c1ccccc1)c1ccccc1
inactive: outcome (CRL-7250) | max response (HEK293) -17% | outcome (HaCat) | max response (KB-3-1) -8.54% | outcome (NIH3T3)

C[C@]12CC[C@H]3[C@@H]([C@H](O)CC4=CC(=O)CC[C@@]43C)[C@@H]1CC[C@@H]2O
inactive: outcome (CRL-7250) | max response (HEK293) -7.8% | max response (HaCat) -25.7% | max response (KB-3-1) 5.15% | outcome (NIH3T3)

COC1C(O)C(C)OC(OC2C(CO)O[C@@H](O[C@@H]3CC4CCC5C(CC[C@]6(C)[C@@H](C7=CC(=O)OC7)CC[C@]56O)[C@@]4(C)[C@H](O)C3)C(O)C2O)C1O (stereo partly specified)
active: Potency (CRL-7250) 485 nM | Potency (HEK293) 432 nM | Potency (HaCat) 3.43 µM | Potency (KB-3-1) 0.862 µM
inactive: outcome (NIH3T3)

CC(C)[C@@H](CN1CC[C@@](C)(c2cccc(O)c2)[C@@H](C)C1)NC(=O)[C@H]1Cc2ccc(O)cc2CN1
inactive: outcome (CRL-7250) | max response (HEK293) -18.6% | outcome (HaCat) | max response (KB-3-1) 4.16% | outcome (NIH3T3)

CCCCCOc1cc2c(cc1-c1cc(/C=C/C(=O)O)ccc1O)C(C)(C)CCC2(C)C
inactive: max response (CRL-7250) -2.58% | outcome (HEK293) | outcome (HaCat) | outcome (KB-3-1) | max response (NIH3T3) -4.13%

C/C=C(\C)C(=O)O[C@H]1[C@H](OC(C)=O)[C@]2(CO)[C@H](O)[C@H](O)[C@]3(C)C(=CCC4[C@@]5(C)CC[C@H](O[C@@H]6O[C@H](C(=O)O)[C@@H](O)[C@H](O[C@@H]7OC[C@H](O)[C@H](O[C@@H]8OC[C@H](O)[C@H](O)[C@H]8O)[C@H]7O)[C@H]6O[C@@H]6O[C@H](CO)[C@@H](O)[C@H](O)[C@H]6O)C(C)(C)C5CC[C@]43C)[C@@H]2CC1(C)C (stereo partly specified)
inactive: max response (CRL-7250) 4.83% | outcome (HEK293) | max response (HaCat) 3.31% | outcome (KB-3-1) | outcome (NIH3T3)

CC(=O)OC12C(O)C(C)C3(O)C4C=C(C)C(=O)C4CC(CO)=CC3C1C2(C)C (stereo unspecified)
inactive: max response (CRL-7250) 1.13% | max response (HEK293) -4.3% | max response (HaCat) -13.8% | outcome (KB-3-1) | outcome (NIH3T3)

C=CC(C)(O)CC/C=C(\C)C(=O)O[C@H]1[C@H](O)[C@@H](CO)O[C@@H](OC(=O)[C@]23CCC(C)(C)CC2C2=CCC4[C@@]5(C)CC[C@H](O[C@@H]6O[C@H](CO[C@@H]7OC[C@H](O)[C@H](O)[C@H]7O[C@@H]7OC[C@@H](O)[C@H](O)[C@H]7O)[C@@H](O)[C@H](O)[C@H]6O)C(C)(C)C5CC[C@@]4(C)[C@]2(C)CC3)[C@@H]1OC1OC(C)C(O[C@@H]2OC[C@@H](O)[C@H](O[C@@H]3OC[C@@H](O)[C@H](O)[C@H]3O)[C@H]2O)C(O)C1O (stereo partly specified)
inactive: max response (CRL-7250) -5.86% | max response (HEK293) 0.313% | outcome (HaCat) | max response (KB-3-1) -0.269% | outcome (NIH3T3)
